The full ranking holds about 33,000 sequences; the median of “E-score (-0.5 to 0.5)” is about -0.054, and the highest 2% start at about 0.39. This is one part of a sample in which the highest values are shown more often than they occur.
target: Ylr278c (UniProt Q05854); assay: PBM E-score (8-mer binding enrichment) (E-score (-0.5 to 0.5)); higher = stronger / more preferred TF binding; settings: protein concentration: 200 nM; construct: GST-DNA-binding domain
Method in brief: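 Universal all-10-mer Agilent arrays, fresh or stripped once, were converted to double-stranded form by primer extension. GST-tagged yeast transcription factors from PURExpress in vitro transcription/translation, full-length or DNA-binding domain only, were applied at about 100-200 nM and detected with fluorescent anti-GST. After masliner normalisation, the Universal PBM Analysis Suite scored each ungapped eight-base word together with its reverse complement by E-score.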

Chain of UniProt Q05854 (Q05854 whole entry, the tested form may be a part): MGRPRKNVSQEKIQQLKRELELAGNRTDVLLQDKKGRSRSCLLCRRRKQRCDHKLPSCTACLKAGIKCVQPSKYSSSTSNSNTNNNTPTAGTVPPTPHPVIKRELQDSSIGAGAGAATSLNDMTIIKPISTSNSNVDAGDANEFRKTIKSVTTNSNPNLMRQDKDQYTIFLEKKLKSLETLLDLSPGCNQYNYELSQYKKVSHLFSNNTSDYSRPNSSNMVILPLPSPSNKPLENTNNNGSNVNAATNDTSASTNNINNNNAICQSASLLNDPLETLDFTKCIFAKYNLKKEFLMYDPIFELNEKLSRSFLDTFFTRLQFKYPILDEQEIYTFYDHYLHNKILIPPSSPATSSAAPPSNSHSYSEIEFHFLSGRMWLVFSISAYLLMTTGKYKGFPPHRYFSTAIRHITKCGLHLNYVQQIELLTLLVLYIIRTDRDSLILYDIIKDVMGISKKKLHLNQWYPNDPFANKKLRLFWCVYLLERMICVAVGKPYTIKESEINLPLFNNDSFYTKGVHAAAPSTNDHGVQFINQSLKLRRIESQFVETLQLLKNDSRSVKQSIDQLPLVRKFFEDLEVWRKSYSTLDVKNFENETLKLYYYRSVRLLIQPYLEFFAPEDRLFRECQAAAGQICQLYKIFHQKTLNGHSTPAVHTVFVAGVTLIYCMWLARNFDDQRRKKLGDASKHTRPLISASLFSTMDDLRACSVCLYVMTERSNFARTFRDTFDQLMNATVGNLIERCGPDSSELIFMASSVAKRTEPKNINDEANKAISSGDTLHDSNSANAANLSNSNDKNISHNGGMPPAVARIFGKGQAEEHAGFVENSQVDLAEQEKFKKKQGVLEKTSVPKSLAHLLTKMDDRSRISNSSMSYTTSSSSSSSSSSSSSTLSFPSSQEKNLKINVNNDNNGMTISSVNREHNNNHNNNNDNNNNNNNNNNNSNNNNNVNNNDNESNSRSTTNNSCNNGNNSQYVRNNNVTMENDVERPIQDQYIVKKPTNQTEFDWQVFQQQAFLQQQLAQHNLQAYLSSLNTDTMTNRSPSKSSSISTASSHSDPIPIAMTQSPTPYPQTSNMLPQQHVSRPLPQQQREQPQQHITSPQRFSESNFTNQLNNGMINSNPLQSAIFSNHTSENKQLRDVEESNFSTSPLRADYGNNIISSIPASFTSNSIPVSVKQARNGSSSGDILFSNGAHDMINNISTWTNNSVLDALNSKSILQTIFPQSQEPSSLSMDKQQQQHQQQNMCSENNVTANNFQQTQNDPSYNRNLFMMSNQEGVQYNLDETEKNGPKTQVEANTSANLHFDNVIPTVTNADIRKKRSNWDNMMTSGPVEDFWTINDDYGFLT

Sequence	PBM E-score
AGCTCCTA	-0.0358
CGGAATAG	0.391
AAGTCCGA	0.483
GTCGGATA	0.312
AGATCGGG	0.222
CTATGCAG	-0.166
CACCGAAC	0.102
CCGGAGTC	0.451
ACTAGCGA	-0.0813
ACCTCAGA	-0.0802
ACGGGATA	0.261
AAATGCCA	-0.131
CCCCTAAC	-0.141
CTTCGCAC	-0.164
CGCTCCGA	0.432
CTGAGCAG	-0.238
CTGCGGGC	0.276
CGGAATTC	0.464
GATCCGCC	0.276
GGGACGGA	0.369
ACGGACCG	0.335
GAACAGAA	-0.0459
CTCTGACC	-0.148
AACTCCGA	0.496
CTCTACTA	-0.245
CTCCGTAA	0.41

Sequence	PBM E-score
GTGAGATA	0.052
GTCGGAAA	0.424
GAATCGGA	0.409
CCATCGGC	0.282
ATCCGGTG	0.408
ACTCAAAG	-0.129
CCACAATC	0.0776
ATCAGCGG	0.29
AAGATGGT	-0.0478
GGGATTAA	0.223
CACCGCGC	0.201
CGCATAAC	-0.0515
ACGGATAA	0.293
GCGCCGTA	0.231
GCAAGTGC	-0.274
GGATCGTA	-0.00905
ATGGAGCG	-0.0671
CGAGCTTC	0.028
ACTTCCGC	0.342
CGCCGTAA	0.28
CCGTCGGA	0.415
CGCGGATA	0.32
CGGACAAC	0.389
TAAGTGAA	-0.072
CCGCTTGC	0.217
ATTTCCGA	0.446

Sequence	PBM E-score
AACCGGAT	0.367
GTGCAACA	-0.184
ACGCTCCT	-0.237
CCGCCCGG	0.402
TCGGGAAA	0.35
CCCACCGA	0.00192
CATCCGCA	0.191
CAATGGGC	-0.106
CCGATTAA	0.333
CGATTCCA	0.056
CGCGCGGA	0.398
ATATCGGC	0.319
AACTCGGT	0.00153
TATCCACA	-0.144
TCCCTGAA	-0.217
ACTGTGGC	-0.32
GCCCCGAC	0.278
CGGATTCA	0.161
ATTCCGCG	0.439
GCCGCGGA	0.409
AATCCGCT	0.269
AGCCGGGA	0.272
AACCCCGC	0.41
TCCGGCAA	0.431
CCCACTGA	-0.155
AAACCCGA	0.384

Sequence	PBM E-score
ACTCCCGA	0.217
CACCGGTA	0.297
GTCCGCAA	0.334
CCATTCAC	-0.042
GCAGAGCC	-0.128
TCTCCTCA	-0.147
AAAGAAGA	-0.0104
ATCCGCGA	0.253
ACGGCGGC	0.167
CCTTCGAG	-0.0791
CACGGACC	0.282
ATTTCGGG	0.235
CAAGATCC	0.167
ACGCCGTC	0.276
TATCCCGA	0.258
GCCCCCGA	0.0674
AGCTCACC	-0.00625
AAACAACA	-0.119
CATCCGCC	0.309
GCTCCATA	-0.175
GTTCTTCA	-0.192
ATAAGTTA	-0.103
AAGAGAGT	-0.0766
AGTTCATA	-0.0477
AGTCTCCG	0.434
CAGTGATC	-0.0716

Sequence	PBM E-score
GCTCTGGA	-0.1
CTGTCGAA	-0.289
AAGGTGGG	-0.161
TATCGGCA	0.264
CATCGCAA	-0.28
TACGGAGA	0.386
TAATCCGA	0.359
CCGGGAGA	0.362
GCTCCGAC	0.374
CAGTCGAA	-0.212
AGGACATA	-0.278
CCAGCTAG	-0.391
GACTTGAC	-0.059
CGGCCGGA	0.424
CACCCCGG	0.314
CACTCCCG	0.193
AGTCGGGG	0.282
CAGAATAG	-0.179
TCCGATAA	0.428
ACCGGAAG	0.388
GTTTCGAA	-0.0713
AAATCCAG	-0.0486
ACCTCGCT	-0.0554
ACTCCACA	-0.0234
GACCTCCA	0.0669
CACCGTGC	-0.0579

Sequence	PBM E-score
AGCCGGTC	0.134
CGAAAGAC	0.133
GAGTGAGC	-0.125
TAGCCGAA	0.141
TACTCCGA	0.479
GCCTCGGA	0.352
CATCTCCG	0.463
ATCTTCGG	0.303
CTCCCCGC	0.288
CGGATTAA	0.39
GCATTGGA	0.0238
ACACGGAT	0.199
CACTGGCC	-0.0953
ATTGTAGG	-0.0526
ATGCTCCA	-0.0254
CTCCGGAA	0.479
TATTCCCA	0.138
CTTTGCCC	-0.139
CATCACAG	-0.108
CAGTGCGG	0.257
CGCGGAAC	0.368
CCAGATGG	-0.0985
ACGCCGGG	0.365
CAGCTTCC	-0.0366
GACAATGC	0.0317
TCTCCGCA	0.407

Sequence	PBM E-score
ACTTCCGG	0.435
CATTTCCC	0.161
CAATCCCG	0.368
ACTCGGAG	0.428
GAGCAAAC	0.0239
AGGAGACA	-0.0751
AGCCGGCA	0.33
AACACCGG	0.411
CTCCGCAC	0.41
GCGCATAA	-0.0332
ACTCGCAT	-0.0232
ATTCCCGG	0.411
ACCGCCGG	0.403
ACCGCGGT	0.178
ACACCACT	-0.0175
TATGTTCA	-0.0845
ACGATTTA	0.0466
TGGGCCCA	0.026
TGCTCCCA	-0.175
CGTGCATC	-0.152
GGGCCGAA	0.198
ATTCCAAG	-0.077
GCCTCCGA	0.398
ATTGAACG	-0.114
CATGCCGA	0.217
ATCCGCCG	0.401

Sequence	PBM E-score
AGGCGGAA	0.304
ATCCCGGC	0.391
GCGGATTA	0.261
ACTGATGC	-0.0244
CGCCGAAA	0.358
CACCATCA	-0.0978
CGTGAGTC	-0.141
ACACGGAG	0.419
AAGGAGTC	-0.127
CGGACAAG	0.383
AGCGTCTG	-0.136
ACAACTCC	0.295
AAACAGAA	-0.207
AACGGAAG	0.0937
CGTCGGAC	0.397
ACTGACAG	-0.0502
AATTAGCC	0.0197
AGCTTACG	-0.143
GACTCCTC	-0.135
CCGCGCGA	0.216
ATGTTAGC	-0.0158
GGCCGAGA	0.272
ACGGACAC	0.194
GGGTCCGA	0.366
AGTCCTAT	-0.0902
GCCTCATA	-0.00634

Sequence	PBM E-score
CTTGGCGA	-0.203
CCGGGACC	0.408
TCGCGGAA	0.342
CCTCCGAC	0.405
CCAGTAGG	-0.101
ATCCGAAC	0.344
ACCGGCCG	0.392
AGAGTCCG	0.347
GCCCGGTA	0.26
ACCCTAAG	-0.173
GTCTCCGA	0.417
AGTCCGCC	0.424
AATTTCGT	-0.0607
AATGAACG	-0.131
CCGGCCGG	0.461
AGCCCATG	-0.131
GTTGTGTA	-0.159
AGGTGCAC	0.0215
CAAAGCGG	0.175
CGACGGAC	0.337
GCGCGGAA	0.387
AGCCGGTG	0.246
CTCCGGGA	0.468
CTTCCGGC	0.371
TTAAAAAA	-0.12
ATCCCCCC	-0.298

Sequence	PBM E-score
GACCCAGC	-0.272
AAGGTCCG	0.426
AATATGAA	0.0372
ATCGAAAG	-0.0309
ACCCGGGG	0.246
ATAGATGG	-0.132
CAACTCCC	0.154
AATATCGA	-0.0141
AGGCGGAT	0.237
AGCCGGAC	0.407
GGGAACTA	0.11
GTCCGGAA	0.44
GCGGAGGA	0.406
GTGCTAGA	-0.277
CTCTCGGC	0.181
GTTCGGGA	0.277
CTTCCGAC	0.273
AATTCGGC	0.157
ATACCCCA	0.00063
AGTCGGAC	0.366
GAGTCCGC	0.363
ACATCAGC	-0.0321
CCGCGCCG	0.4
ACGATGCA	-0.0494
CTGCGGAA	0.214
GCAACTCC	0.327

Sequence	PBM E-score
GCCGCAGA	0.143
GTGGCGGA	0.35
GGCCGATA	0.3
TACATTCA	-0.223
CTCCGTGA	0.425
CACCGACC	0.192
GCGGACAA	0.398
CCCGGCGA	0.326
TCCGGAAA	0.456
CGTCAGAA	-0.25
ATTCCGTC	0.362
AGAGGTGC	0.0557
AGAGTTAC	-0.362
TCAGGAGA	-0.0923
TCCTCAGA	0.0167
ACGGAGTC	0.398
AACGGAAA	0.374
GCTGGGCA	-0.184
GAGGGGTA	-2e-05
GCTCCGTA	0.405
CGGACTCA	0.384
GCGTCCGA	0.292
CCCCGTCC	0.252
AATTCCGA	0.48
CCGGGATA	0.395
AGTTCCGC	0.383

Sequence	PBM E-score
ATCGGACG	0.357
CGAGAACG	0.232
CTCTCCCA	-0.148
ATCCGAAG	0.301
CATCTTTA	-0.0964
CTTATCTA	-0.0407
CAGGACTG	-0.287
ACGAGTCG	-0.159
AACAACAC	-0.0906
CGAAAGTA	0.00237
ACTCCAGA	-0.112
ACGATGAG	-0.0386
CGACTATA	-0.0135
ACAGGAGA	-0.0277
GGGAGTCA	-0.00639
GCGGCGCC	0.289
CTACGGAG	0.398
TATCGGGA	0.288
GGGGAGTA	0.0376
AGTGCGTA	-0.0325
ACGCTACT	0.0556
CGTCCGGA	0.43
AACCGCAC	-0.0338
CATGAAGG	-0.145
ACCGGAGA	0.475
CTCCGTCA	0.421

Sequence	PBM E-score
CCCCGGGC	0.342
ACTTGACG	-0.135
CCCGGCCA	0.267
ACCCCGAG	0.319
CCGGTCCC	0.355
GTCTGCGA	-0.207
CTAGGCAA	-0.0858
ATTTATCC	0.163
ATTAACCG	0.322
TACTTTAA	-0.122
ACACACTA	-0.13
CACACCGG	0.283
CCCCCGGC	0.254
AATCTCCC	0.0563
AAGGCCGG	0.434
CATGGCCG	0.224
ATCCGTGC	0.125
CCGGATCC	0.42
GGCGGAGA	0.444
TACAGTGA	-0.253
GAAAGTAA	-0.0679
TCCCGGAA	0.44
TCTCCAAA	-0.126
ACGCTCCG	0.399
GTGGAGCA	-0.158
CTTACAGA	-0.0798

Sequence	PBM E-score
CGATCGGC	0.282
GCTTCGGA	0.367
GAAACTGC	0.176
ACTGAGAG	-0.25
ACGGAATA	0.357
ACTGCTAA	-0.185
CGCTCTAG	-0.113
CTCCCGGC	0.356
CTGTCCGC	0.14
AATCCCCG	0.398
GTCCGAAC	0.401
CGCGGACA	0.345
ACTGGAGC	-0.117
